Laboratory results: the supplement of paper PMC13380429

Tested on: Vero E6 infected with SARS-CoV-2
Experiment: inhibition of SARS-CoV-2 cytopathic effect; higher = more antiviral protection, active = above 15
Settings: 48 h

Measured: inhibition of SARS-CoV-2 cytopathic effect

N#C[C@@H]1CCCN1C(=O)CNC12CC3CC(CC(O)(C3)C1)C2 [vildagliptin]
inactive: 1 nM 0.17% | 8.33 nM -0.28% | 100 nM -0.35% | 833.33 nM -0.2% | 10000 nM 1.3%

COc1cc(Cc2cnc(N)nc2N)cc(OC)c1OC [trimethoprim]
inactive: 1 nM -0.11% | 8.33 nM 0.21% | 100 nM -0.75% | 833.33 nM 2.08% | 10000 nM 2.04%

Cn1cc([S+](C)[O-])c(=O)c2ccc(F)cc21 (stereo not given) [flosequinan]
inactive: 1 nM -1.94% | 8.33 nM -0.91% | 100 nM 0.34% | 833.33 nM 2.01% | 10000 nM 0.19%

CN(C)c1ccc(C(=C2C=CC(=[N+](C)C)C=C2)c2ccc(N(C)C)cc2)cc1 [crystal-violet]
inactive: 1 nM -0.43% | 8.33 nM 1.49% | 100 nM 0.27% | 833.33 nM -11.4% | 10000 nM -22.8%

C=CCN1CC[C@]23c4c5ccc(O)c4O[C@H]2[C@@H](OCCOCCOCCOCCOCCOCCOCCOC)CC[C@@]3(O)[C@H]1C5 [naloxegol]
inactive: 1 nM 2.88% | 8.33 nM 0.75% | 100 nM 1.49% | 833.33 nM 0.6% | 10000 nM -1.7%

CCCCCCCCCCCCCCCCCC(=O)OCC(O)CO (stereo not given) [monostearin]
inactive: 1 nM 3.45% | 8.33 nM 0.27% | 100 nM 0.45% | 833.33 nM 0.48% | 10000 nM -0.08%

CN1C(=O)COc2c(C(=O)NC3CN4CCC3CC4)cc(Cl)cc21 (stereo not given) [azasetron]
inactive: 1 nM 1.97% | 8.33 nM 1.89% | 100 nM 0.9% | 833.33 nM -0.56% | 10000 nM -0.16%

NC(=O)C(c1ccccc1)(c1ccc(F)cc1)c1ccc(F)cc1 [senicapoc]
inactive: 1 nM -2.77% | 8.33 nM -1.48% | 100 nM -2.37% | 833.33 nM 0.14% | 10000 nM -0.54%

C[C@@]1(c2cc(-c3cncnc3)c(F)cc2F)CCSC(N)=N1
inactive: 1 nM -0.91% | 8.33 nM -3.4% | 100 nM -0.51% | 833.33 nM -2% | 10000 nM -3.12%

CC[C@@H](CO)NC(=O)[C@@H]1C=C2c3cccc4[nH]cc(c34)C[C@H]2N(C)C1 [methylergometrine]
inactive: 1 nM -0.77% | 8.33 nM 0.44% | 100 nM -0.17% | 833.33 nM 0.13% | 10000 nM 0%

NC[C@H]1CC[C@H](C(=O)O)CC1 [tranexamic-acid]
inactive: 1 nM 1.98% | 8.33 nM 1.51% | 100 nM 2.74% | 833.33 nM 0.85% | 10000 nM -0.32%

Cc1cccc(NC(=O)CN2CCC(c3ccccn3)CC2)c1
inactive: 1 nM 1.23% | 8.33 nM 1.06% | 100 nM -0.12% | 833.33 nM 0% | 10000 nM 3.09%

CCOC(=O)[C@@H](N)CCC(=O)N[C@@H](CSCc1ccccc1)C(=O)N[C@@H](C(=O)OCC)c1ccccc1 [ezatiostat]
inactive: 1 nM -0.49% | 8.33 nM 0.28% | 100 nM 1.7% | 833.33 nM 2.71% | 10000 nM 0.41%

C[C@H](CCC(=O)NCCS(=O)(=O)O)[C@H]1CC[C@H]2[C@@H]3[C@@H](O)C[C@@H]4C[C@H](O)CC[C@]4(C)[C@H]3CC[C@]12C [ursodeoxycholyltaurine]
inactive: 1 nM -1.76% | 8.33 nM 3.52% | 100 nM 1.07% | 833.33 nM -3.74% | 10000 nM -4.25%

NCc1ccc(S(N)(=O)=O)cc1 [mafenide]
inactive: 1 nM 0.46% | 8.33 nM 1.5% | 100 nM 1.54% | 833.33 nM 2.7% | 10000 nM -2.32%

CCC(=O)OCN1C(=O)C=CC1=O
inactive: 1 nM -0.55% | 8.33 nM 0.83% | 100 nM 0.41% | 833.33 nM 1.73% | 10000 nM 1.22%

NCCCC(O)(P(=O)(O)O)P(=O)(O)O [alendronate]
inactive: 1 nM -2.08% | 8.33 nM -1.44% | 100 nM 0.15% | 833.33 nM -0.56% | 10000 nM -0.44%

Nc1ccc(-c2nc3ccc(-c4nc5ccc(N)cc5[nH]4)cc3[nH]2)cc1
inactive: 1 nM -0.32% | 8.33 nM 0.21% | 100 nM -0.94% | 833.33 nM 2.79% | 10000 nM 6.35%

Cc1nn(C)c2c1C(c1ccc(C(F)(F)F)cc1)C(C#N)=C(N)O2 (stereo not given)
inactive: 1 nM -1.05% | 8.33 nM -1.78% | 100 nM -1.6% | 833.33 nM -1.63% | 10000 nM 2.56%

CC(C)N[C@H]1CCn2c(=O)[nH]c3cccc(c32)[C@@H]1O [zilpaterol]
inactive: 1 nM 0.575% | 8.33 nM -0.6% | 100 nM -1.14% | 833.33 nM -1.59% | 10000 nM -2.51%

Oc1ccc(Cl)cc1Cc1cc(Cl)ccc1O [dichlorophen]
inactive: 1 nM -4.53% | 8.33 nM 0.22% | 100 nM -2.85% | 833.33 nM -2.86% | 10000 nM 1.46%

COc1ccc(C2CC(c3c(O)cc(C)oc3=O)=NCCS2)c(OC)c1 (stereo not given)
inactive: 1 nM 0.21% | 8.33 nM 3.01% | 100 nM -2.07% | 833.33 nM -0.81% | 10000 nM -8.62%

CC(C)N(CC[C@H](c1ccccc1)c1cc(CO)ccc1O)C(C)C [5-hydroxymethyl-tolterodine]
inactive: 1 nM -1.98% | 8.33 nM -1.4% | 100 nM -1.82% | 833.33 nM 2.8% | 10000 nM -3.28%

COc1cccc(-c2cc(NCc3ccc4c(c3)OCO4)nc(N)n2)c1
inactive: 1 nM 0.39% | 8.33 nM -1.05% | 100 nM 0.16% | 833.33 nM -2.75% | 10000 nM -1.99%

CCC[C@H](NC(=O)/C(C#N)=C/c1cccc(Br)n1)c1ccccc1
inactive: 1 nM 1.89% | 8.33 nM 1.78% | 100 nM -0.09% | 833.33 nM 4.12% | 10000 nM -5.9%

NNC(=O)CN1C(=O)CN=C(c2ccccc2)c2cc(Br)ccc21 [gidazepam]
inactive: 1 nM 0.8% | 8.33 nM 2.74% | 100 nM 1.83% | 833.33 nM 2.01% | 10000 nM 3.71%

CC(C)c1cccc2c1OC(C(C)C)C(=S)N2CC(=O)O (stereo not given)
inactive: 1 nM -0.74% | 8.33 nM 3.31% | 100 nM 1.03% | 833.33 nM 1.02% | 10000 nM -0.31%

CCCCCCCCCCCCCCC[C@@H](O)[C@@H](N)CO [safingol]
inactive: 1 nM 3.01% | 8.33 nM 0.67% | 100 nM 1.42% | 833.33 nM 2.02% | 10000 nM -4.84%

OC[C@H]1O[C@@H](c2ccc(Cl)c(Cc3ccc(O[C@H]4CCOC4)cc3)c2)[C@H](O)[C@@H](O)[C@@H]1O [empagliflozin]
inactive: 1 nM 1.11% | 8.33 nM -0.27% | 100 nM 0.91% | 833.33 nM 1.13% | 10000 nM -2.24%

CO/N=C1\C[C@]2(C[C@@H]3C[C@@H](C/C=C(\C)C[C@@H](C)/C=C/C=C4\CO[C@@H]5[C@H](O)C(C)=C[C@@H](C(=O)O3)[C@]45O)O2)O[C@H](/C(C)=C/C(C)C)[C@H]1C [moxidectin]
inactive: 1 nM -5.37% | 8.33 nM -7.08% | 100 nM -3.57% | 833.33 nM -4.07% | 10000 nM 2.53%

CC(C)CN(C[C@@H](O)[C@H](Cc1ccccc1)NC(=O)O[C@H]1CO[C@H]2OCC[C@H]21)S(=O)(=O)c1ccc(N)cc1 [darunavir]
inactive: 1 nM -2.41% | 8.33 nM -2.86% | 100 nM -0.7% | 833.33 nM 0.44% | 10000 nM -1.15%

O=C(O)c1ccc(S(=O)(=O)N(Cc2ccc(OC(F)(F)F)cc2)c2ncc(C(F)(F)F)cc2Cl)cc1
inactive: 1 nM 1.52% | 8.33 nM -0.05% | 100 nM 1.73% | 833.33 nM 1.99% | 10000 nM 4.63%

CC1(C)CCC(C)(C)c2cc(NC(=O)c3ccc(C(=O)O)cc3)ccc21 [tamibarotene]
inactive: 1 nM 4.56% | 8.33 nM 1.67% | 100 nM 1.5% | 833.33 nM 0.87% | 10000 nM 0.68%

CC(C)OC(=O)[C@H](C)N[P@@](=O)(OC[C@H]1O[C@@H](n2ccc(=O)[nH]c2=O)[C@](C)(F)[C@@H]1O)Oc1ccccc1
inactive: 1 nM 2.14% | 8.33 nM -0.76% | 100 nM -2.61% | 833.33 nM -0.19% | 10000 nM 0.32%

CCCCc1ccc2[nH]c(NC(=O)OC)nc2c1 [parbendazole]
inactive: 1 nM 0.24% | 8.33 nM 0.63% | 100 nM -0.29% | 833.33 nM -0.99% | 10000 nM -1.63%

Cc1ncc([N+](=O)[O-])n1CC(C)O (stereo not given) [secnidazole]
inactive: 1 nM -4.41% | 8.33 nM -8.4% | 100 nM -5.52% | 833.33 nM -10.4% | 10000 nM -9.47%

COc1cc(OC)cc(-c2ccc3c(-c4ccc(F)cc4)n[nH]c3n2)c1
inactive: 1 nM 12% | 8.33 nM -1.07% | 100 nM 2.95% | 833.33 nM 1.46% | 10000 nM -0.11%

O=C([O-])c1ccccn1.O=C([O-])c1ccccn1.O=C([O-])c1ccccn1.[Cr+3] [chromium-picolinate]
inactive: 1 nM 0.6% | 8.33 nM 3.76% | 100 nM 1.3% | 833.33 nM -3.86% | 10000 nM 0.6%

Cc1ccc(NC2=CC(=O)c3sc(C)nc3C2=O)cc1 [ryuvidine]
inactive: 1 nM 1.42% | 8.33 nM 4.18% | 100 nM 4.56% | 833.33 nM 6.56% | 10000 nM -20.4%
